Assay outcomes as filed in PubChem BioAssay.
KLF5 inhibitor – KLF5 expression inhibitors, primary screen, DLD-1 cells, luminescence. DLD-1 KLF5 promoter-luciferase reporter. inhibition, % at 5 µM. hit rate 0.23% among 290,000. AID 1700, 2009;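 active = inhibition above a per-plate limit of that plate's mean compound inhibition plus 3 SD, cut at about 60% in these data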;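 note: 0% = DMSO wells and 100% = LY294002 at 200 µM; higher means less KLF5 promoter-driven luciferase light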
APP transl inh – inhibitors of APP translation via 5'UTR reporter, primary screen, APP 5'UTR luciferase, SH-SY5Y cells; SH-SY5Y APP 5'UTR-luciferase reporter, luminescence; inhibition, % at 2 µM; hit rate 0.82% among 190,000; AID 1285, 2008;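 active = inhibition above a set limit, derived from the sample mean plus 3 SD, cut at about 45% in these data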
IEC-6 tox – cytotoxicity in IEC-6 intestinal epithelial cells, primary screen, cytotoxicity control for KLF5 inhibitor project, cell-based, luminescence | IEC-6 cytotoxicity, luminescence viability | inhibition, % at 5 µM | hit rate 0.78% among 290,000 | AID 1825, 2009; in the data active = inhibition above about 22%;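 note: 0% = plate median of test compound wells and 100% = cytotoxic reference compound wells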
Ba/F3 V617F tox – reduced viability of JAK2V617F-dependent Ba/F3 cells, primary screen, JAK2V617F inhibitor project, cell-based, Ba/F3 EpoR-JAK2V617F, luminescence | ATP luminescence | inhibition, % at 5.6 µM | hit rate 1.1% among 220,000;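 active = inhibition above the campaign mean plus 3 SD over all tested compounds, cut at about 24% in these data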;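 note: cytokine-independent growth of Ba/F3 cells driven by EpoR plus mutant JAK2; 0% = DMSO-treated cells and 100% = JAK inhibitor I control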
BaF3 tox – parental Ba/F3 cell viability inhibition, counter-screen for JAK2V617F inhibitor project, murine pro-B, CellTiter-Glo luminescence; hit rate 1.1% among 220,000; CellTiter-Glo ATP luminescence; inhibition, % at 5.6 µM; AID 1486, 2009;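 active = inhibition above a per-campaign cutoff, the mean inhibition of all tested compounds plus 3 SD, cut at about 27% in these data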;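 note: 0% = DMSO wells and 100% = JAK Inhibitor I control wells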
* hit, by the source's call; . = no result shown. Sampled rows, rich in hits. Any-hit rate of the full collection: about 1.9%.

SMILES	KLF5 inhibitor	APP transl inh	IEC-6 tox	Ba/F3 V617F tox	BaF3 tox
CCCCCCCCCCCCCCCCn1cc[n+](CC(C)=O)c1	2	20	2	68*	75*
O=C(O)c1ccc2cccnc2c1O	-24	.	-10	-1	-1
Cc1ccccc1CC1(CO)CCCN(Cc2c(C)nn(C)c2Cl)C1 (centres undefined)	-11	9	10	0	80*
Cc1ccc(NC(=S)NCCC2=CCCCC2)cc1	-45	-95	8	7	12
CC(=O)O[C@@]12CO[C@@H]1C[C@H](O)[C@@]1(C)C(=O)[C@H](O)C3=C(C)[C@@H](OC(=O)[C@H](O)[C@@H](NC(=O)OC(C)(C)C)c4ccccc4)C[C@](O)([C@@H](OC(=O)c4ccccc4)[C@H]21)C3(C)C	68*	.	87*	73*	62*
O=C(Nc1ncc(Cc2cccc([N+](=O)[O-])c2)s1)c1ccco1	3	-47	6	18	27*
CCCC[C@@H]1CNC(=S)N1CCc1cccc(F)c1	3	-10	0	0	-4
CC1CCC(C(C)C)C(OCC(O)CN2CCCC(C)C2)C1 (centres undefined)	-30	-6	-8	-1	6
COc1ccc(CN=C(N)N=C(N)N)cc1Cl	-21	-15	0	4	22
COc1ccc(C2C(C(=O)Nc3ccccc3)=C(C)N=C3SCC(=O)N32)cc1 (centres undefined)	2	-3	1	1	4
Cc1ccc(NC(=O)Nc2cccc(C)n2)c(C)c1	-1	.	2	2	-1
CC(=O)Nc1sc(/C(C#N)=C\c2cccc(Cl)c2)nc1-c1ccc(C)cc1	-12	2	-6	-2	8
CCCCCCCCCCCCCCCC[n+]1ccc(C(N)=O)cc1	-6	.	2	8	12
CCN1/C(=C/c2cc[n+](C)cc2)C=Cc2cc(C)ccc21	-6	-1	-3	99*	73*
Cc1ccc2c(c1)N(CC(=O)NCc1ccco1)C(=O)C(C(C)C)O2 (centres undefined)	-7	.	-6	-2	-3
CC1CCC(C(C)C)C(OCC[N+](C)(C)C)C1 (centres undefined)	3	12	4	37*	42*
Cc1ccc(NC2=C/C(=N\S(=O)(=O)c3cccs3)c3ccccc3C2=O)c(C)c1	-81	-105	8	56*	33*
OC(COCc1ccc2c(c1)OCO2)CN1CCN(Cc2ccccc2)CC1 (centres undefined)	-26	51*	-4	-2	-1
O=C(C1=C[C@@H](C2CCCCC2)C[C@@H](OCCCCO)O1)N1CCN(Cc2ccc3c(c2)OCO3)CC1	-9	5	-5	-4	-1
CCOCc1nnc(NC(=O)c2ccc(OC)cc2)s1	-66	47*	-4	-1	-1
O=C(NCCN1C(=O)S/C(=C\c2ccc(OC(F)F)cc2)C1=O)c1cnccn1	38	76*	19	0	5
O=C(Cn1ncc(Cl)c(Cl)c1=O)NCC1CCCCC1	-28	97*	-5	-2	-2
FC(F)Sc1ccc(-n2cc(-c3ccccc3)[n+]3c2CCC3)cc1	-11	-17	-2	60*	69*
Cc1ccccc1NC(=S)N(CCCN1CCCCC1)Cc1ccco1	13	5	-3	0	5
COc1ccc(-c2n(CC(=O)OC3CC(C)CCC3C(C)C)c3ccccc3[n+]2C)cc1 (centres undefined)	52	14	21	100*	89*
SMILES	KLF5 inhibitor	APP transl inh	IEC-6 tox	Ba/F3 V617F tox	BaF3 tox
O=C(O)c1[nH]c2ccc([N+](=O)[O-])cc2c1-c1ccccc1	5	.	-1	-3	1
Cc1[nH]c2ccccc2c1C(C[N+](=O)[O-])c1ccco1 (centres undefined)	4	14	-3	2	7
COc1cc(/C=N/NC(N)=S)cc(Br)c1OCc1ccccc1F	-20	-20	9	65*	53*
CN(C(=O)COc1ccccc1C(=O)NCCOc1ccccc1)c1ccccc1	-15	13	7	11	36*
COC(=O)CC1COc2ccccc2N1C(=O)c1ccc(OC)cc1 (centres undefined)	11	-5	-4	-2	4
CCN1CCN(c2nc(Nc3ccc(C)c(C)c3)nc(N)c2[N+](=O)[O-])CC1	-1	-1	2	-3	-3
Cc1c([N+](=O)[O-])ccc(S(=O)(=O)N2CCC(C(N)=O)CC2)c1C	2	-4	0	-4	-2
CC(=NCc1cccc(Cl)c1)c1nc(-c2ccco2)oc1O	12	-18	1	53*	49*
COc1ccc(NS(=O)(=O)c2ccc(N3CCOCC3)c(NC(=O)c3ccc(F)cc3)c2)cc1	-10	-12	3	38*	43*
CN1CCN(CCCN(Cc2ccco2)C(=S)Nc2ccc(Cl)cc2)CC1	-7	-15	2	40*	29*
CCOCC(=O)Nc1cccc(C(=O)OCC)c1	-2	10	-2	-3	98*
O=C(Nc1cccc(S(=O)(=O)N2CCOCC2)c1)C(c1ccccc1)N1CCCCC1 (centres undefined)	-3	-21	4	-3	2
N#CC1=C(SCC(=O)c2ccccc2)NC2=C(C(=O)CCC2)C1c1ccco1 (centres undefined)	-76	68*	12	47*	36*
Cc1cc(C)c2nc(C)cc(Nc3ccc(C(=O)N4CCOCC4)cc3)c2c1	-5	.	7	2	-1
O=C(Cn1ncc(Cl)c(Cl)c1=O)c1ccc(Cl)cc1	0	81*	13	17	1
CC(C)(C)c1ccc(C(=O)CCCSC2=C(C#N)C(c3ccco3)C3=C(CCCC3=O)N2)cc1 (centres undefined)	-6	-25	0	6	10
CC(/C=N/NC(=O)c1cc(-c2ccccc2)nc2ccccc12)=C\c1ccco1	-6	85*	4	-5	4
CCOc1ccc(-c2nc(CSCC(=O)NC3CC3)c(C)o2)cc1	28	.	6	.	.
O=C(O)c1cc2c(N3CCC(Cc4ccccc4)CC3)ncnc2s1	0	3	-2	1	7
Cc1ccc(-c2ccc(S(=O)(=O)N3CC(C)OC(C)C3)cc2)cc1 (centres undefined)	0	.	0	.	.
COc1ccc(C(=O)N2CCOC2CNC(=O)C(=O)NCc2ccc(Cl)cc2)cc1 (centres undefined)	-6	-7	0	1	63*
Cc1ccc(-c2c[n+](CC(=O)c3ccc(Br)cc3)c3n2CCCCC3)cc1	-8	-16	3	77*	69*
CCOC(=O)Cn1c2c(c(=N)c3ccccc31)CCC2	-21	-8	-2	-4	5
C(=C\c1ccccc1)/CSc1nnc(-c2ccncc2)n1Cc1ccco1	-6	-13	7	3	4
C=CCN(C(=O)c1ccccc1)c1ccc(OC)cc1	-30	-2	-2	2	6
O=c1ccn([C@@H]2O[C@H](CO)[C@@H](O)[C@H]2O)c(=O)[nH]1	-15	15	-1	-1	7
CC1(C)CC(=O)C2=C(C1)NC(=O)CC2c1cc(F)ccc1F (centres undefined)	-26	-22	-5	-1	3
